Source: PubChem BioAssay AID1159580 (chemical genetic matrix, 2015)
Where “and” joins values, the source holds several entries; their conditions need not be identical. Equal entries are not always repeated. Out of some 5,500 compounds screened, about 2,000 (36%) were called active. Not shown: some 18% with an inconclusive outcome. Rule as the data show it: active = normalized growth mostly below about 0.91 (no sharp cut-off); inconclusive = no clear call, values can overlap the other calls; inactive = mostly above about 0.92. The list shows a part of the results.

Assay: chemical genetic growth profiling, strain panel (AID 1159580);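 also: tested at 20 µM; growth read once vehicle control cultures reached saturation at 30 °C; 1 = growth at the plate median or of vehicle wells; lower values mean less growth of the strain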
Details: S. cerevisiae deletion strains, growth OD

Measured: normalized growth

C=C1c2cccc(O)c2C(O)=C2C(=O)[C@]3(O)C(O)=C(C(N)=O)C(=O)[C@@H](N(C)C)[C@@H]3[C@@H](O)[C@H]12
inactive: locus YAL013W, strain DEP1, active compounds read low 0.997 | locus YAL021C, strain ccr4, active compounds read low 1.02 | locus YAL026C, strain drs2, active compounds read low 1.01 | locus YAL030W, strain snc1, active compounds read low 1.01 | locus YBL061C, strain skt5, active compounds read low 1.01 | locus YBR009C, strain hhf1, active compounds read low 1 | locus YBR021W, strain FUR4, active compounds read low 1.01 | locus YBR023C, strain chs3, active compounds read low 1 | locus YBR171W, strain sec66, active compounds read low 1.02 | locus YBR229C, strain ROT2, active compounds read low 0.987 | locus YBR231C, strain swc5, active compounds read low 1.02 | locus YBR279W, strain paf1, active compounds read low 1.01 | locus YCL011C, strain gbp2, active compounds read low 1.01 | locus YCL016C, strain dcc1, active compounds read low 1.02 | locus YCL029C, strain bik1, active compounds read low 0.965 | locus YCL061C, strain MRC1, active compounds read low 1.02 | locus YCL069W, strain vba3, active compounds read low 1.01 | locus YCR088W, strain abp1, active compounds read low 0.997 | locus YDL005C, strain med2, active compounds read low 1.02 | locus YDL035C, strain GPR1, active compounds read low 0.98 | locus YDL040C, strain nat1, active compounds read low 1.02 | locus YDL074C, strain BRE1, active compounds read low 0.962 | locus YDL101C, strain DUN1, active compounds read low 0.978 | locus YDL134C, strain PPH21, active compounds read low 1.01 | locus YDL185W, strain tfp1, active compounds read low 0.925 | locus YDL192W, strain arf1, active compounds read low 0.971 | locus YDR001C, strain nth1, active compounds read low 1.01 | locus YDR069C, strain doa4, active compounds read low 1.01 | locus YDR101C, strain arx1, active compounds read low 0.957 | locus YDR137W, strain rgp1, active compounds read low 0.927 | locus YDR150W, strain NUM1, active compounds read low 0.99 | locus YDR159W, strain sac3, active compounds read low 1.01 | locus YDR162C, strain NBP2, active compounds read low 0.981 | locus YDR195W, strain ref2 0.997 | locus YDR297W, strain sur2, active compounds read low 1.01 | locus YDR318W, strain mcm21, active compounds read low 0.975 | locus YDR334W, strain swr1, active compounds read low 1.01 | locus YDR335W, strain msn5, active compounds read low 1.01 | locus YDR388W, active compounds read low 0.991 | locus YDR392W, strain spt3, active compounds read low 0.957 | locus YDR502C, strain sam2, active compounds read low 1 | locus YEL003W, strain gim4, active compounds read low 1 | locus YEL037C, strain rad23, active compounds read low 1.01 | locus YEL061C, strain CIN8 (second series), active compounds read low 1.01 | locus YEL061C, strain CIN8, active compounds read low 0.988 | locus YER015W, strain faa2, active compounds read low 0.991 | locus YER016W, strain bim1, active compounds read low 0.946 | locus YER110C, active compounds read low 0.997 | locus YER111C, strain swi4, active compounds read low 1.01 | locus YER155C, strain BEM2 (second series), active compounds read low 0.966 | locus YER155C, strain BEM2, active compounds read low 1.01 | locus YER167W, strain BCK2, active compounds read low 0.992 | locus YFR010W, strain ubp6, active compounds read low 1.02 | locus YGL078C, strain dbp3, active compounds read low 0.993 | locus YGL086W, strain mad1, active compounds read low 0.993 | locus YGL167C, strain pmr1, active compounds read low 1.02 | locus YGL173C, strain kem1, active compounds read low 1.01 | locus YGL227W, strain vid30, active compounds read low 1.01 | locus YGL240W, strain doc1, active compounds read low 1.03 | locus YGL248W, strain PDE1, active compounds read low 0.979 | locus YGL253W, strain hxk2, active compounds read low 1.01 | locus YGR078C, strain PAC10, active compounds read low 0.928 | locus YGR135W, strain pre9, active compounds read low 0.987 | locus YGR229C, strain SMI1, active compounds read low 0.947 | locus YGR252W, strain gcn5, active compounds read low 1.11 | locus YHR013C, strain ard1, active compounds read low 1.02 | locus YHR027C, strain rpn1, active compounds read low 1.01 | locus YHR030C, strain SLT2, active compounds read low 0.994 and 0.979 | locus YHR079C, strain IRE1 (second series), active compounds read low 0.982 | locus YHR079C, strain IRE1, active compounds read low 0.978 | locus YHR094C, strain hxt1, active compounds read low 0.992 | locus YHR129C, strain ARP1, active compounds read low 0.982 | locus YHR142W, strain chs7, active compounds read low 1.05 | locus YHR200W, strain rpn10, active compounds read low 0.97 | locus YIL066C, strain RNR3, active compounds read low 0.948 | locus YIL073C, strain SPO22, active compounds read low 0.945 | locus YIL125W, strain kgd1, active compounds read low 0.989 | locus YIR030C, strain dcg1, active compounds read low 1 | locus YJL092W, strain hpr5, active compounds read low 1.01 | locus YJL095W, strain BCK1 (second series), active compounds read low 1.02 | locus YJL095W, strain BCK1, active compounds read low 0.899 and 0.972 | locus YJL115W, strain asf1, active compounds read low 1.03 | locus YJL129C, strain trk1, active compounds read low 1.04 | locus YJL134W, strain LCB3, active compounds read low 0.992 | locus YJL154C, strain vps35, active compounds read low 1.04 | locus YJL164C, strain tpk1, active compounds read low 0.983 | locus YJL166W, strain qcr8, active compounds read low 1.02 | locus YJL168C, strain set2, active compounds read low 0.982 | locus YJL187C, strain SWE1 (second series), active compounds read low 0.929 | locus YJR043C, strain POL32, active compounds read low 0.923 | locus YJR066W, strain TOR1, active compounds read low 0.913
